Reference: article PMC7862700, “An all-to-all approach to the identification of sequence-specific readers for epigenetic DNA modifications on cytosine”

How the values were obtained:
Test in all cases: DAPPL (digital affinity profiling via proximity ligation, sequencing); 10 mM Tris-HCl pH 7.5, 50 mM NaCl, 1 mM DTT, 4% glycerol, room temperature, 30 min; GST-TFs on glutathione beads, 16-mer random dsDNA library, 0.1% formaldehyde crosslink after washing; high values mean tight binding
FEV = molecular target: T1, FEV (Homo sapiens, UniProt Q99581 1-238); details: protein: recombinant; tags: N-terminal GST; dsDNA, one strand shown
T1 sequence: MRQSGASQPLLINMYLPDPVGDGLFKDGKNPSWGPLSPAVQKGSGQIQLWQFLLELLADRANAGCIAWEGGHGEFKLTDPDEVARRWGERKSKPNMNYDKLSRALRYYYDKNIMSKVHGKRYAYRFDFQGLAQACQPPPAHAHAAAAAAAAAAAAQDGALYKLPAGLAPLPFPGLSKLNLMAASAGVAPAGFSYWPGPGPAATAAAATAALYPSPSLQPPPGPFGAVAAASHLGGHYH
How it was run: (§1)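 Human transcription factors were made in yeast as GST fusions, captured on glutathione beads and barcoded with DNA. With a tag-only sample included, the pool was incubated with 200 nmole of a random double-stranded 16-mer DNA library in Tris/NaCl/DTT/glycerol buffer at room temperature for 30 min, then crosslinked with 0.1% formaldehyde after washing, ligated by proximity, amplified and sequenced. For binding signal, each hexamer's read frequency for a factor is divided by its frequency for the tag-only sample.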

ETV5 = ETV5 (Homo sapiens, UniProt P41161 1-510); details: protein: recombinant; tags: N-terminal GST; dsDNA, one strand shown
How it was run: as §1

HSF1 = HSF1 (Homo sapiens, UniProt Q00613 1-529); details: protein: recombinant; tags: N-terminal GST; chain copies: 3; dsDNA, one strand shown
How it was run: as §1

SPIC = molecular target: T2, SPIC (Homo sapiens, UniProt Q8N5J4 1-248); details: protein: recombinant; tags: N-terminal GST; dsDNA, one strand shown
T2 sequence: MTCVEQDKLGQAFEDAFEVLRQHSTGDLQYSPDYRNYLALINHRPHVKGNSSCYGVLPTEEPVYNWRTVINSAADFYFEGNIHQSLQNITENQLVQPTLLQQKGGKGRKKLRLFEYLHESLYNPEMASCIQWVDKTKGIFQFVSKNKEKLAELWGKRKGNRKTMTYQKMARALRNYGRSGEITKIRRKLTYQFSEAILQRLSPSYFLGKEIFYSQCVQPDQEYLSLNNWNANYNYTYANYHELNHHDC
How it was run: as §1

ELF4 = ELF4 (Homo sapiens, UniProt Q99607 1-663); details: protein: recombinant; tags: N-terminal GST; dsDNA, one strand shown
How it was run: as §1

ELK4 = molecular target: T3, ELK4 (Homo sapiens, UniProt P28324-2 1-405); details: protein: recombinant; tags: N-terminal GST; dsDNA, one strand shown
T3 sequence: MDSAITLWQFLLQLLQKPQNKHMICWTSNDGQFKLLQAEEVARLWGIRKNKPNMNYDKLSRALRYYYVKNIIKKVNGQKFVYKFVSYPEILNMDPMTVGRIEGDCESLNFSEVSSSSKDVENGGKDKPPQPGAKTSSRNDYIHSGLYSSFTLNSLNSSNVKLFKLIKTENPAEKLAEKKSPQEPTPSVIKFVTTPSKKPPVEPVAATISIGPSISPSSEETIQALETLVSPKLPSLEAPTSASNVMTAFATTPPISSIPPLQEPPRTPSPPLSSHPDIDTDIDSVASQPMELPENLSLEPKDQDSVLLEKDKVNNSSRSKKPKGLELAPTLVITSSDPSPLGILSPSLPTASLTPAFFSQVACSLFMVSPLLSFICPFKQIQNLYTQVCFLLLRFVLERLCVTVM
How it was run: as §1

ETV2 = molecular target: T4, ETV2 (Homo sapiens, UniProt O00321 1-342); details: protein: recombinant; tags: N-terminal GST; dsDNA, one strand shown
T4 sequence: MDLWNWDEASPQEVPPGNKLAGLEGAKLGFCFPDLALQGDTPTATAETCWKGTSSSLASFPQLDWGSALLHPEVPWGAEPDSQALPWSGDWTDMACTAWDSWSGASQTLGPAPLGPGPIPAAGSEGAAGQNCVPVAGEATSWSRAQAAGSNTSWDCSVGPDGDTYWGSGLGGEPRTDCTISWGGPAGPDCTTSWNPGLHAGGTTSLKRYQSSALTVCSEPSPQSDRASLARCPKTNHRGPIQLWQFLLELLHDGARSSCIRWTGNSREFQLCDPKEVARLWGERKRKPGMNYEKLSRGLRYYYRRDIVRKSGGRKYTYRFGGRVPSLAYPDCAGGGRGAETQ
How it was run: as §1

ELF3 = molecular target: T5, ELF3 (Homo sapiens, UniProt P78545 1-371); details: protein: recombinant; tags: N-terminal GST; dsDNA, one strand shown
T5 sequence: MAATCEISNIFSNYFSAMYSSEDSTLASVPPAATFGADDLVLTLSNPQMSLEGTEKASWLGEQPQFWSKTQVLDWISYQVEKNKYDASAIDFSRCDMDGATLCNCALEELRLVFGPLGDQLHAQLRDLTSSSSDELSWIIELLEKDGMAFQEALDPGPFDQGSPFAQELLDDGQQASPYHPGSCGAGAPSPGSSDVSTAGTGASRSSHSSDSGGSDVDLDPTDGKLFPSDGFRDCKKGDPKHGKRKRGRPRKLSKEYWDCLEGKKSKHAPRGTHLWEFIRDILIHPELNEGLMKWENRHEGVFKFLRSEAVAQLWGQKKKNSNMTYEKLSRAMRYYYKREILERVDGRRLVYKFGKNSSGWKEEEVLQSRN
How it was run: as §1

CRX = CRX (Homo sapiens, UniProt O43186 1-299); details: protein: recombinant; tags: N-terminal GST; dsDNA, one strand shown
How it was run: as §1

ETV1 = ETV1 (Homo sapiens, UniProt P50549 1-477); details: protein: recombinant; tags: N-terminal GST; dsDNA, one strand shown
How it was run: as §1

ERF = molecular target: T6, ERF (Homo sapiens, UniProt P50548 1-548); details: protein: recombinant; tags: N-terminal GST; dsDNA, one strand shown
T6 sequence: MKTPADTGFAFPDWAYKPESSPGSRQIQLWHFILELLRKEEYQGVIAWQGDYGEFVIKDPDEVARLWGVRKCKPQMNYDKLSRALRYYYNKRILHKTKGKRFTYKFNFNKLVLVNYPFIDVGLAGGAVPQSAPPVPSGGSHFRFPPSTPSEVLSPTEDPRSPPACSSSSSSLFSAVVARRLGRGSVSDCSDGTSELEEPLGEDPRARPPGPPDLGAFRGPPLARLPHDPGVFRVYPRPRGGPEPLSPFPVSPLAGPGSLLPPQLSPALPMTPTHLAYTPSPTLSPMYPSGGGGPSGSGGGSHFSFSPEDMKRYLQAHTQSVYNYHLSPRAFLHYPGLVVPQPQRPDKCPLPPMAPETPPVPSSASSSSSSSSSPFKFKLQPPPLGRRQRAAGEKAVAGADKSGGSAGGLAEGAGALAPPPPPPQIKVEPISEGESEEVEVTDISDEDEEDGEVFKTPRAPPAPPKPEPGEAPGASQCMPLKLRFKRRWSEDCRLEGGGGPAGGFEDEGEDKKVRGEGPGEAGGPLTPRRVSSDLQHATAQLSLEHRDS
How it was run: as §1

ETV3L = molecular target: T7, ETV3L (Homo sapiens, UniProt Q6ZN32 1-361); details: protein: recombinant; tags: N-terminal GST; dsDNA, one strand shown
T7 sequence: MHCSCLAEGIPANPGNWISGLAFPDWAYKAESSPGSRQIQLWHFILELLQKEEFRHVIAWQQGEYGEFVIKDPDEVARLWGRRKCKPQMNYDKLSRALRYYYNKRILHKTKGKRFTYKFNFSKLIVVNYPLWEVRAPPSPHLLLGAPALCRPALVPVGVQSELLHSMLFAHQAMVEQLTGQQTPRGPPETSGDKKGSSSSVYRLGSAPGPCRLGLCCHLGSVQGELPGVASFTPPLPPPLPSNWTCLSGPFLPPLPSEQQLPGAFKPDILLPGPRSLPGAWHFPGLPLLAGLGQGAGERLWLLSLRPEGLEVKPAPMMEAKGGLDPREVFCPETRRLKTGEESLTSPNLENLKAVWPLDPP
How it was run: as §1

ETS2 = molecular target: T8, ETS2 (Homo sapiens, UniProt P15036 1-469); details: protein: recombinant; tags: N-terminal GST; dsDNA, one strand shown
T8 sequence: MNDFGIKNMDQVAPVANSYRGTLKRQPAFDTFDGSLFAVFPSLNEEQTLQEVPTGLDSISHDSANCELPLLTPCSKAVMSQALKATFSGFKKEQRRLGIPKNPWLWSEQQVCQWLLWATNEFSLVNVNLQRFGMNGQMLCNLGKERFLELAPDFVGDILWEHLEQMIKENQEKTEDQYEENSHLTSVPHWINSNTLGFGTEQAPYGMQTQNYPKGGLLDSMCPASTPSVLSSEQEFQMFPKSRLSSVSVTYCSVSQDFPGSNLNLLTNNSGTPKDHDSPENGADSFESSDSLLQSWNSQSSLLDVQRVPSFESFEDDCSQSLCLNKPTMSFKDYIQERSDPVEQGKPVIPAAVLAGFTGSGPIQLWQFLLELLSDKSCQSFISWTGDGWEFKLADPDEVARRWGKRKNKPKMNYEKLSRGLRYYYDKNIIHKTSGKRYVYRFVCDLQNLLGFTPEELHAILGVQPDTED
How it was run: as §1

SPDEF = molecular target: T9, SPDEF (Homo sapiens, UniProt O95238 1-335); details: protein: recombinant; tags: N-terminal GST; dsDNA, one strand shown
T9 sequence: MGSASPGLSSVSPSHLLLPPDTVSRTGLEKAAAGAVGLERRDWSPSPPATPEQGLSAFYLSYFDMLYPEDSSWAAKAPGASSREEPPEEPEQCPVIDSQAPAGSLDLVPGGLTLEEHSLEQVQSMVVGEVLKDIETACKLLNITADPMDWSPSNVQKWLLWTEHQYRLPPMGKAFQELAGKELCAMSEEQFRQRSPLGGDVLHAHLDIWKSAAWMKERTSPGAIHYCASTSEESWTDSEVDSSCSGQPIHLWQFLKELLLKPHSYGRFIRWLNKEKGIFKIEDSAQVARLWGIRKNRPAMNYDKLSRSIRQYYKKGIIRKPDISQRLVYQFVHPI
How it was run: as §1

ETV7 = molecular target: T10, ETV7 (Homo sapiens, UniProt Q9Y603 1-341); details: protein: recombinant; tags: N-terminal GST; dsDNA, one strand shown
T10 sequence: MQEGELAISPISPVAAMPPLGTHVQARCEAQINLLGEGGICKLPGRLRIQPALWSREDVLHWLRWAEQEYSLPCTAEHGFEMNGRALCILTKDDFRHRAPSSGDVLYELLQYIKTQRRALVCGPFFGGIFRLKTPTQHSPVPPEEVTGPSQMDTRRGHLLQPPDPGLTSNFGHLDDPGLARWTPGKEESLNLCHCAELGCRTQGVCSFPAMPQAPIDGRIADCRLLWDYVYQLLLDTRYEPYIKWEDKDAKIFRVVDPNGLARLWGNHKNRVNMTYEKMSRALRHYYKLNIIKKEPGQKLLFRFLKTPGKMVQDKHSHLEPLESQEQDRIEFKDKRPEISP
How it was run: as §1

ELF5 = molecular target: T11, ELF5 (Homo sapiens, UniProt Q9UKW6-2 1-255); details: protein: recombinant; tags: N-terminal GST; dsDNA, one strand shown
T11 sequence: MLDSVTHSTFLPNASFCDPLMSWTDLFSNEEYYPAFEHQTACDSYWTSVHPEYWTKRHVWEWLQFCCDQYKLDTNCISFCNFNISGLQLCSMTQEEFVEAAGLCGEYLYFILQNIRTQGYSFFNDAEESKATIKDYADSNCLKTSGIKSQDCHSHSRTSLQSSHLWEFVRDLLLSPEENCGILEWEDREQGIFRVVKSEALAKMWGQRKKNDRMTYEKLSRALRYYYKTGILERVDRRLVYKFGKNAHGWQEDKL
How it was run: as §1

ETV3 = molecular target: T12, ETV3 (Homo sapiens, UniProt P41162-2 1-143); details: protein: recombinant; tags: N-terminal GST; dsDNA, one strand shown
T12 sequence: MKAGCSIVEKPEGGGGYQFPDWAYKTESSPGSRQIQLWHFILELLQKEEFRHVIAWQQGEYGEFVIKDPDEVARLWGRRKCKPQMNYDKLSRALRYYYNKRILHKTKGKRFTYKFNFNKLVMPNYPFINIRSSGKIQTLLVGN
How it was run: as §1

ETV6 = ETV6 (Homo sapiens, UniProt P41212 1-452); details: protein: recombinant; tags: N-terminal GST; dsDNA, one strand shown
How it was run: as §1

Chain of CRX (O43186 whole entry): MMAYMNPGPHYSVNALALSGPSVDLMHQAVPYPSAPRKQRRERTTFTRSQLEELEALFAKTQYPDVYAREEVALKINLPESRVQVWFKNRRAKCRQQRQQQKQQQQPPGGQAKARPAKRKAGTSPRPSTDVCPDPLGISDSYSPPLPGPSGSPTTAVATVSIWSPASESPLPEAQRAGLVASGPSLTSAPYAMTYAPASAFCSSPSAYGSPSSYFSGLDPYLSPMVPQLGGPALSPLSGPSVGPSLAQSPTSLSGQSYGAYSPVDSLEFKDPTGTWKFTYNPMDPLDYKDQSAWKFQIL
Chain of ELF4 (Q99607 whole entry): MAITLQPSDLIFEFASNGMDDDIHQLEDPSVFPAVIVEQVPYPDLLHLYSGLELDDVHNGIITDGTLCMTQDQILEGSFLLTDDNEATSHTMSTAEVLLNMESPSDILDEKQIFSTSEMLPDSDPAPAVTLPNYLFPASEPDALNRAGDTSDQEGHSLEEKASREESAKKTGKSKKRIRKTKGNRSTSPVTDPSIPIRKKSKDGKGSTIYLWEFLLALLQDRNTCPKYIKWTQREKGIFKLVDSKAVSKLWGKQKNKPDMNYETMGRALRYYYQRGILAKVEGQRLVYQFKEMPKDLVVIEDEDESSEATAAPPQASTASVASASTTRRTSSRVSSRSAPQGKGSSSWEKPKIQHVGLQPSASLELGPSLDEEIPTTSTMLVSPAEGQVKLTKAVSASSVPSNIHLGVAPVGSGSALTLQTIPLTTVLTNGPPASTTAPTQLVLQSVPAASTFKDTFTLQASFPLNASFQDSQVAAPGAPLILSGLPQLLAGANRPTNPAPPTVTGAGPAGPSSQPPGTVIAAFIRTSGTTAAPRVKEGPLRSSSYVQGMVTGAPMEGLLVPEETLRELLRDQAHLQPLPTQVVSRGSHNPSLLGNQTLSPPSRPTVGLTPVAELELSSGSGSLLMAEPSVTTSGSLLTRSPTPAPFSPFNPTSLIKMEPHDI
Chain of ETV1 (P50549 whole entry): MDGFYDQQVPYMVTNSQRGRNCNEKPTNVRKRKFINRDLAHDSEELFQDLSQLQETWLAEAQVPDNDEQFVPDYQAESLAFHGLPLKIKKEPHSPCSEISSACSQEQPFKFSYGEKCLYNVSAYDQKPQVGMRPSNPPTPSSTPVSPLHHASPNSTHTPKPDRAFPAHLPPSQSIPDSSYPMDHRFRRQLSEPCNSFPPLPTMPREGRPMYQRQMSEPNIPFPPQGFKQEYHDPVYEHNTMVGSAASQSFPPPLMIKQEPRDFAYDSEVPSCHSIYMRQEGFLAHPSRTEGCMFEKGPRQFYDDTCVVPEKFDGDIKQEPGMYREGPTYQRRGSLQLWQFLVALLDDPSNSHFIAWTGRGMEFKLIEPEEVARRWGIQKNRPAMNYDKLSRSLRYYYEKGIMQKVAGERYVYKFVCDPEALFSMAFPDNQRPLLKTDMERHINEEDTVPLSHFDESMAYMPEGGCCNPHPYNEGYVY
Chain of HSF1 (Q00613 whole entry): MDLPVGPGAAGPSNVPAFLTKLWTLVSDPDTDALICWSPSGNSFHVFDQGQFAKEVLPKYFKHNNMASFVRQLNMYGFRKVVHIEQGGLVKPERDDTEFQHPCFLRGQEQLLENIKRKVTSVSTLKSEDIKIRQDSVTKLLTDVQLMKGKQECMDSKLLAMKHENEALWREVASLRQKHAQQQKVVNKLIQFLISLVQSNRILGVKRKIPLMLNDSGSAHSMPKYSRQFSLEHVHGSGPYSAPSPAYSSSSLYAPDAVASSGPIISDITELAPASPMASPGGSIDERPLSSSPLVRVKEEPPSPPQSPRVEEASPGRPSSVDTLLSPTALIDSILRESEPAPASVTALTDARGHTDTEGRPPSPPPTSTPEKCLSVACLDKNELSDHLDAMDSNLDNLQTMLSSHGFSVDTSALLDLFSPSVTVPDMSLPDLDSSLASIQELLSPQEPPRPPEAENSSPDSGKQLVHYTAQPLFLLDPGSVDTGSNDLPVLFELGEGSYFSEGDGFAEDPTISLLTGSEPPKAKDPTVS
Chain of ETV5 (P41161 whole entry): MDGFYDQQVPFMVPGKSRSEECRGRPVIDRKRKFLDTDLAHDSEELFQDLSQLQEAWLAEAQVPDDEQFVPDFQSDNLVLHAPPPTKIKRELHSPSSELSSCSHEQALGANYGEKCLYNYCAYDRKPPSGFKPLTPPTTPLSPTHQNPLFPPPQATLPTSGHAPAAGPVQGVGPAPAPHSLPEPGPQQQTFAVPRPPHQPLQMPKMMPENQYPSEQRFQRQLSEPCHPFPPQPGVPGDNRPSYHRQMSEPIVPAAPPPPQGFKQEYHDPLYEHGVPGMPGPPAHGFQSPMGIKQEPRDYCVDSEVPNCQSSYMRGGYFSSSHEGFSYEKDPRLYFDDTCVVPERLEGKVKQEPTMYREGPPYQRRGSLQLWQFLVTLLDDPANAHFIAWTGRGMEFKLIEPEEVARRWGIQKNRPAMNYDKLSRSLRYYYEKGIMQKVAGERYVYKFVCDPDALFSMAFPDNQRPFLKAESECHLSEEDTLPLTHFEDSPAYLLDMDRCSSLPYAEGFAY
Chain of ETV6 (P41212 whole entry): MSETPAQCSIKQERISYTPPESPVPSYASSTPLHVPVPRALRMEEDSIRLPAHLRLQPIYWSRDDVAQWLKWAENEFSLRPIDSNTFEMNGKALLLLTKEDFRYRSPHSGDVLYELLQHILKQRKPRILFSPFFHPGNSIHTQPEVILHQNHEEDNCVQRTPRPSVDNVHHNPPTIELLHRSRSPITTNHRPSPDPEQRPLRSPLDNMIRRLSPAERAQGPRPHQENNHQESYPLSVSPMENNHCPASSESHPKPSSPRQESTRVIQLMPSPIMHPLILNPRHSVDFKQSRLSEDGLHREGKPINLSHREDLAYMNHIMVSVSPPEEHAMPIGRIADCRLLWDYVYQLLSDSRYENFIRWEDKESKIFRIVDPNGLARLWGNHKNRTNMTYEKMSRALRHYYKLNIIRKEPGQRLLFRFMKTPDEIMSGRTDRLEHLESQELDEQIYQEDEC

For ATGAAT, the binding signal (FEV) was 1.07 fold enrichment (6-mer frequency, TF over GST control), the binding signal (ETV5) was 1.1 fold enrichment (6-mer frequency, TF over GST control) and the binding signal (HSF1) was 1.19 fold enrichment (6-mer frequency, TF over GST control). The binding signal (SPIC) was 1.31 fold enrichment (6-mer frequency, TF over GST control), the binding signal (ELF4) was 1.14 fold enrichment (6-mer frequency, TF over GST control) and the binding signal (ELK4) was 1.13 fold enrichment (6-mer frequency, TF over GST control). The binding signal (ETV2) was 1.04 fold enrichment (6-mer frequency, TF over GST control), the binding signal (ELF3) was 1.08 fold enrichment (6-mer frequency, TF over GST control) and the binding signal (CRX) was 1.2 fold enrichment (6-mer frequency, TF over GST control). The binding signal (ETV1) was 1.16 fold enrichment (6-mer frequency, TF over GST control), the binding signal (ERF) was 1.16 fold enrichment (6-mer frequency, TF over GST control) and the binding signal (ETV3L) was 1.14 fold enrichment (6-mer frequency, TF over GST control). For the same sequence, the binding signal (ETS2) was 1.17 fold enrichment (6-mer frequency, TF over GST control), the binding signal (SPDEF) was 1.06 fold enrichment (6-mer frequency, TF over GST control) and the binding signal (ETV7) was 1.19 fold enrichment (6-mer frequency, TF over GST control). The binding signal (ELF5) was 1.09 fold enrichment (6-mer frequency, TF over GST control), the binding signal (ETV3) was 1.2 fold enrichment (6-mer frequency, TF over GST control) and the binding signal (ETV6) was 1.15 fold enrichment (6-mer frequency, TF over GST control).
